A short description of assay [1]: qHTS assay to identify small molecule agonists of the TGF-beta/Smad signaling pathway (AID 1346859; active means well fitted activation curve with a large enough effect in the signal ratio in the repeat runs, not every such curve was filed as active; the % refers to the signal ratio; further: series mostly up to about 77 µM). The method in brief: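 HEK 293T cells stably carrying a beta-lactamase reporter driven by the Smad binding element were seeded overnight, exposed to DMSO-dissolved compounds for 5 hr at 37 C, 5% CO2, then loaded with FRET substrate for 2 hr at room temperature.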

Assay [2] has as its target Thyrotropin-releasing hormone receptor (Homo sapiens) (UniProt P34981). As to the kind of experiment: qHTS assay to identify small molecule antagonists of the thyrotropin-releasing hormone receptor (TRHR) signaling pathway (AID 1346877; active means well fitted inhibition curve with a large enough effect in the repeat runs, not every such curve was filed as active; further: series mostly up to about 51 µM). Put shortly: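 Antagonism is measured as suppression of the calcium response to 1 nM TRH in TRHR-HEK293 cells that have been dye-loaded for 2 h at 37 °C after overnight plating. Each compound is tested at 15 concentrations in triplicate.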
In general terms: qHTS replaces the single test concentration by a dilution series.

The target is the same in assay [3]. As to the kind of experiment: qHTS assay to identify small molecule agonists of the thyrotropin-releasing hormone receptor (TRHR) signaling pathway (AID 1346891; calls by dose curve; further: series mostly up to about 58 µM). Put shortly: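 TRHR-expressing HEK293 cells were plated 18 h at 37 °C/5% CO2, loaded with calcium dye 2 h at 37 °C, then given compound in DMSO; fluorescence was read kinetically for 3 min at 1 s intervals.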

Assay [4] in a line: Human pregnane X receptor (PXR) small molecule agonists, qHTS cell viability counter screen (AID 1346977). Further: nearly all actives have a fitted effect of over 50% in size. Put shortly: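 PXR-Luc HepG2 cells in medium with 5% charcoal-stripped FBS were pre-incubated 5hr, then exposed to compounds for 24hr at 37C. Viability was read in the same wells by CellTiter-Fluor fluorescence, reagent added after 23hr with a 1hr incubation.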
Assay [5] in a line: Caspase-3/7 induction in HepG2 cells by small molecules, qHTS assay (AID 1346978). Further: nearly all actives have a fitted effect of over 15% in size. Put shortly:
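Wild-type HepG2 cells (2,000/well) were settled 5 h at 37 C, 5% CO2, then exposed to compounds in DMSO for 17 h. Caspase-3/7 activity was read by luminescence 30 min after adding Caspase-Glo 3/7 reagent at room temperature.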

A short description of assay [6]: Caspase-3/7 induction in CHO-K1 cells by small molecules, qHTS cell viability counter screen (AID 1346979). Further: nearly all actives have a fitted effect of over 35% in size. Put shortly: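 Wild-type CHO-K1 cells were seeded at 1,500 per well, rested 5hr at 37 C, then exposed to compounds in DMSO. After 16hr, CellTiter-Fluor reagent was added and fluorescence read 1hr later as the viability measure.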
Assay [7] in a line: Caspase-3/7 induction in CHO-K1 cells by small molecules, qHTS assay (AID 1346980). Further: nearly all actives have a fitted effect of over 15% in size. The method in brief: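 Wild-type cells were seeded at 1,500 per well and settled 5 hr at 37 C, 5% CO2, then exposed to DMSO-dissolved compounds for 17 hr. Caspase-Glo 3/7 reagent was added, and luminescence was read after 30min at room temperature.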
A short description of assay [8]: Caspase-3/7 induction in HepG2 cells by small molecules, qHTS cell viability counter screen (AID 1346981). Further: series mostly up to about 92 µM; nearly all actives have a fitted effect of over 30% in size. The method in brief: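 Cell viability is measured as a cytotoxicity counter screen alongside the Caspase-Glo 3/7 readout in identical wells. Wild-type HepG2 cells are treated with test compounds for 16 hr at 37 C before CellTiter-Fluor addition and a 1-hr incubation.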

For assay [9], the target named is Nuclear receptor subfamily 1 group I member 2 (Homo sapiens) (UniProt O75469). As to the kind of experiment: Human pregnane X receptor (PXR) small molecule agonists, qHTS assay (AID 1346982). Further: nearly all actives have a fitted effect of over 35% in size. Put shortly: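 Cells: HepG2 stably carrying PXR-Luc. Medium held 5% charcoal-stripped FBS. Compounds in DMSO added after 5 hr plating, incubated 24 hr, then luminescence quantified with ONE-Glo.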

Assay [10] concerns the target Cytochrome P450 2D6 (Homo sapiens) (UniProt P10635). Nature of the assay: Cytochrome P450 Family 2 Subfamily D Member 6 (CYP2D6) small molecule antagonists: luciferase reporter qHTS assay (AID 1671196). Further: series mostly up to about 120 µM; nearly all actives have a fitted effect of over 50% in size. Put shortly:
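Enzyme and proluciferin substrate were first combined with test chemical for 10 min at room temperature. Adding NADPH regeneration solution started a 1 h reaction, stopped with luciferin detection reagent and read by luminescence 20 min later.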
In general terms: A reporter such as luciferase makes a cellular process visible.

For assay [11], the target named is Cytochrome P450 2C19 (Homo sapiens) (UniProt P33261). Nature of the assay: Cytochrome P450 Family 2 Subfamily C Member 19 (CYP2C19) small molecule antagonists: luciferase reporter qHTS assay (AID 1671197). Further: series mostly up to about 120 µM; nearly all actives have a fitted effect of over 65% in size. Put shortly:
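P450-Glo CYP2C19 system: enzyme-substrate mix with compound 10 min at room temperature, then NADPH regeneration solution, 1 h at 37C. Proluciferin-to-luciferin conversion detected by luminescence after 20 min with detection reagent; ketoconazole as positive control.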

Assay [12] deals with Cytochrome P450 2C9 (Homo sapiens) (UniProt P11712). As to the kind of experiment: Cytochrome P450 Family 2 Subfamily C Member 9 (CYP2C9) small molecule antagonists: luciferase reporter qHTS assay (AID 1671198). Further: series mostly up to about 120 µM; nearly all actives have a fitted effect of over 50% in size. Put shortly:
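CYP2C9 activity was measured with a P450-Glo proluciferin substrate. Enzyme–substrate mix was held with compound for 10 min at room temperature, then NADPH regeneration solution was added for 1 h at 37C. Luciferin product was read as luminescence.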

The target in assay [13] is Cytochrome P450 1A2 (Homo sapiens) (UniProt P05177). As to the kind of experiment: Cytochrome P450 Family 1 Subfamily A Member 2 (CYP1A2) small molecule antagonists: luciferase reporter qHTS assay (AID 1671199). Further: nearly all actives have a fitted effect of over 50% in size. Further: potency means the concentration at half of the fitted maximal effect. On activity change, negative = inhibition: series mostly up to about 120 µM. Put shortly:
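Compounds were incubated with CYP1A2 and a luminogenic proluciferin substrate for 10 min at room temperature before the reaction was started with NADPH regeneration solution. After 1 h, detection reagent was added and light output, proportional to CYP activity, was recorded.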

Assay [14] concerns the target Voltage-gated inwardly rectifying potassium channel KCNH2 (Homo sapiens) (UniProt Q12809). Nature of the assay: Human Ether-a-go-go-Related Gene (hERG) channel small molecule antagonists: fluorescence cell-based qHTS assay (AID 1671200). The method in brief:
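U2OS cells expressing the channel were plated at 1000 cells/well, incubated overnight at 37 C, then loaded with FluxOR II thallium-sensitive dye for 1 h at room temperature in the dark, with a further 10 min at room temperature before stimulation.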
A general note: The hERG channel carries a current that helps repolarise heart muscle cells.

In assay [15] the target is Cytochrome P450 3A4 (Homo sapiens) (UniProt P08684). Nature of the assay: Cytochrome P450 Family 3 Subfamily A Member 4 (CYP3A4) small molecule antagonists: luciferase reporter qHTS assay (AID 1671201). Put shortly: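 P450-Glo CYP3A4 system with proluciferin substrate; compounds preincubated 10 min RT with enzyme-substrate mix, then NADPH regeneration added for 1 h RT. Detection reagent 20 min, luminescence read as relative luminescence units.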

For assay [16], the target named is Nuclear receptor subfamily 1 group I member 2 (Rattus norvegicus) (UniProt Q9R1A7). As to the kind of experiment: Rat pregnane X receptor (rPXR) activation by small molecules, qHTS assay (AID 1346983). Further: nearly all actives have a fitted effect of over 20% in size. As to conditions: rPXR luciferase reporter cells, One-Glo luminescence, 24 h; max activation: hits give high values. The method in brief: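 Cell-based rPXR luciferase reporter assay, 2,000 cells per well, rested 5hr at 37 C before compound addition in DMSO, then 24 hr at 37 C. One-Glo reagent was added and luminescence read after 30 min at room temperature.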

Assay [17] concerns the target Nuclear receptor subfamily 1 group I member 2 (Homo sapiens) (UniProt O75469). As to the kind of experiment: CYP3A4 induction through human pregnane X receptor (PXR) by small molecules, qHTS assay (AID 1346984). Further: nearly all actives have a fitted effect of over 40% in size. Put shortly:
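Quantitative HTS in DPX-2 cells, i.e. HepG2 transfected with PXR response element and CYP3A4-promoter luciferase. Compounds in DMSO incubated 24hr at 37C; then P450-Glo CYP3A4 substrate, 3uM final, 3hr; One-Glo luminescence.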

Assay [18] shares this target. As to the kind of experiment: Human pregnane X receptor (PXR) activation by small molecules, qHTS assay (AID 1346985). Further: nearly all actives have a fitted effect of over 40% in size. Put shortly: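 DPX-2 cells (HepG2 co-transfected with a PXR response element and a CYP3A4-promoter luciferase construct) were seeded at 2,000 per well, rested 5 hr at 37C, then exposed to DMSO-dissolved compounds for 24 hr. Activation was read as luciferase luminescence.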

The structures appear in SMILES notation. Values without a mark were called inactive. Results filed as inconclusive are left out. Activity calls are given as the source filed them. Unless noted, the call rests on the fitted dose curve; in most records, active means well fitted curve in the direction sought with a large enough effect in the repeat runs; inconclusive means weak or mixed curves; inactive means no such curve, though single readings can be large; an effect the other way counts as inactive or inconclusive.
On the % scale 0 is the no-effect control and ±100 the full control effect.

Cytochrome P450 2C9 (Homo sapiens), sequence (P11712 whole entry, looked up): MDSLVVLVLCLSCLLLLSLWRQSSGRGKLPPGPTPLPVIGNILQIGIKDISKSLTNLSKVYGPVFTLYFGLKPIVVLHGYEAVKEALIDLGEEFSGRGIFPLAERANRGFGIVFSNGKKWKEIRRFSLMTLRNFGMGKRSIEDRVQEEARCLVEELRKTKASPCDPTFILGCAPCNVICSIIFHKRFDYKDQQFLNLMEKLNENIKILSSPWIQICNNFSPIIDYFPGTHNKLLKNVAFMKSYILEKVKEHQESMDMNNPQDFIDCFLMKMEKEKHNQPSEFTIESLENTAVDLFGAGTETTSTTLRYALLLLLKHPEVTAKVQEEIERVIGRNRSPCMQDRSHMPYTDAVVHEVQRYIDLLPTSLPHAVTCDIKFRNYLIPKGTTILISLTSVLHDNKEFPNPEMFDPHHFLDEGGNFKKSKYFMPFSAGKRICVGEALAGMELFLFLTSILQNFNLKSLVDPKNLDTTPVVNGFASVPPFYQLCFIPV
Cytochrome P450 2D6 (Homo sapiens), sequence (P10635 whole entry, looked up): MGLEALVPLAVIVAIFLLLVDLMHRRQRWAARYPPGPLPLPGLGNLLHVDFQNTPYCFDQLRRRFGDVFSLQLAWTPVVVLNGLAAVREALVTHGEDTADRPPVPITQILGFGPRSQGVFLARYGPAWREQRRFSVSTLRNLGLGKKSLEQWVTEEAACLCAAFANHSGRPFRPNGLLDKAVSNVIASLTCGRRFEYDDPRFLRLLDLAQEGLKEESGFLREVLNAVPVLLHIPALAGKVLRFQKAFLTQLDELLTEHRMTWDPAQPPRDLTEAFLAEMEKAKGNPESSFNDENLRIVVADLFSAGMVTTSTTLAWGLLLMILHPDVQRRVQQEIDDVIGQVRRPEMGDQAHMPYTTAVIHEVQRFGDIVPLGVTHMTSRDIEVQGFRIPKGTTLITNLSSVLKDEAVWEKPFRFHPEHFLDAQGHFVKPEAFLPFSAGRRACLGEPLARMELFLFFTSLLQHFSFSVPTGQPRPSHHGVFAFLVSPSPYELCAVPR
Voltage-gated inwardly rectifying potassium channel KCNH2 (Homo sapiens), sequence (Q12809 whole entry, looked up): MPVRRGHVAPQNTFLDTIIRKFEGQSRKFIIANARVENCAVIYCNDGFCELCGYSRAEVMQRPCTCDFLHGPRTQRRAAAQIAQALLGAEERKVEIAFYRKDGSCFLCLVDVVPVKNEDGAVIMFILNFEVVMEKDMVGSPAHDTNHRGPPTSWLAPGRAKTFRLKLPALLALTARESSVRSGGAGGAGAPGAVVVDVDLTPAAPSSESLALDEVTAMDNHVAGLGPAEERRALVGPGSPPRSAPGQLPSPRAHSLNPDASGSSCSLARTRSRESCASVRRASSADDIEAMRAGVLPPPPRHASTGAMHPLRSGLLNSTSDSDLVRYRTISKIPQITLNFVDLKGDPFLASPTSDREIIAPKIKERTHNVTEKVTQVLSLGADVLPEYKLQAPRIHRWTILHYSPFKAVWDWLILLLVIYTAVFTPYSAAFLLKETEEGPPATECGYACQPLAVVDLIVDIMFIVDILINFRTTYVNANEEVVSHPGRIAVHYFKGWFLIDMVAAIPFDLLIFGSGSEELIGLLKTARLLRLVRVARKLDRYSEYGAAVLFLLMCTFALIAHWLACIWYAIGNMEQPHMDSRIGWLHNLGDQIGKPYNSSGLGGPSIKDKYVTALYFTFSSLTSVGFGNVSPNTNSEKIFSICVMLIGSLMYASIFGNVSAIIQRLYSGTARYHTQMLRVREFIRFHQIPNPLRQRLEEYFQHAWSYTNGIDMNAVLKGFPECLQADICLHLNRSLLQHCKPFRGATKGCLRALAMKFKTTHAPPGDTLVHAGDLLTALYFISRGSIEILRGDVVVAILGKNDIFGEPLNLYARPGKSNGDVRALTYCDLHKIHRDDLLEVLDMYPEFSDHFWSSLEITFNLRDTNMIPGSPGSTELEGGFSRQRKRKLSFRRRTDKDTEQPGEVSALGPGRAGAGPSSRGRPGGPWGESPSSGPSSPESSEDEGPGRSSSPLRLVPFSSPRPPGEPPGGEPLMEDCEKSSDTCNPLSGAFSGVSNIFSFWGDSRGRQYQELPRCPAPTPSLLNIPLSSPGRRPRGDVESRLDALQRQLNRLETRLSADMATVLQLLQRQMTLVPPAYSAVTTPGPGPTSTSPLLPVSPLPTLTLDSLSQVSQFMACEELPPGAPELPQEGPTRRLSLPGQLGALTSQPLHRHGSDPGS
Cytochrome P450 2C19 (Homo sapiens), sequence (P33261 whole entry, looked up): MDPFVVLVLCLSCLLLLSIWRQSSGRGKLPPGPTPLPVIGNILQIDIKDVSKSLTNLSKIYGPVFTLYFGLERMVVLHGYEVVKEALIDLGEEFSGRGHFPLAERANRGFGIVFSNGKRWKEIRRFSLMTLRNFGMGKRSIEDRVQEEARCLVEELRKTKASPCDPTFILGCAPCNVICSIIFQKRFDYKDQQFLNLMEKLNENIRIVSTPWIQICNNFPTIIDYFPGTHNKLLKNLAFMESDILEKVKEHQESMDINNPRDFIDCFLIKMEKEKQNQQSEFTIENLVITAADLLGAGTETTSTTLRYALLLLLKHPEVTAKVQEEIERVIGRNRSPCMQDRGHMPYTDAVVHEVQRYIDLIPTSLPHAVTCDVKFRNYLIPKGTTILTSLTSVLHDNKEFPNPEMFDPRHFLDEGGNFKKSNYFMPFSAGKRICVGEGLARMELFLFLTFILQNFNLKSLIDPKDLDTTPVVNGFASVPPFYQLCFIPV
Nuclear receptor subfamily 1 group I member 2 (Rattus norvegicus), sequence (Q9R1A7 whole entry, looked up): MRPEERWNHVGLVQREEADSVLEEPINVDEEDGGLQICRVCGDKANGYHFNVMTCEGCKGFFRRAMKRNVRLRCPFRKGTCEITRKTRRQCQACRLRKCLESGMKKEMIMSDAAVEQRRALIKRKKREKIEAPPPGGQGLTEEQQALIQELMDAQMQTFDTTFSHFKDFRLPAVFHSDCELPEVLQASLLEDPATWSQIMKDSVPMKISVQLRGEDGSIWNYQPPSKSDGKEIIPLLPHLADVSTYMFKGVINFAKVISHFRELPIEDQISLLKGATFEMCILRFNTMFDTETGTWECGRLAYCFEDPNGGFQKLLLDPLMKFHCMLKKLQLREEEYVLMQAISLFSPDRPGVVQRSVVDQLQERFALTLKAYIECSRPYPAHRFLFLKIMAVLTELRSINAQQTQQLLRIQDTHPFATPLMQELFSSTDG
Nuclear receptor subfamily 1 group I member 2 (Homo sapiens), sequence (O75469 whole entry, looked up): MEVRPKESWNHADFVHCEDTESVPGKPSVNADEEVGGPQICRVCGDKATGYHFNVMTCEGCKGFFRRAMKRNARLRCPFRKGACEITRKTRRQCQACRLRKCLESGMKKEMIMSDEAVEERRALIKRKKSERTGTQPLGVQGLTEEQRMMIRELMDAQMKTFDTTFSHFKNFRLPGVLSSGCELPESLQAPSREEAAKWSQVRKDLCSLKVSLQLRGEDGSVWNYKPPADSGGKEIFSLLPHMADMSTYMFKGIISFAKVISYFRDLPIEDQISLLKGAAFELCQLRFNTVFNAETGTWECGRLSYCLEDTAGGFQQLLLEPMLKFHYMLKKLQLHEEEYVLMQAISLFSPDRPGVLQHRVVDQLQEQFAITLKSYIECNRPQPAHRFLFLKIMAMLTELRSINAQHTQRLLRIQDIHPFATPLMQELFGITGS
Cytochrome P450 1A2 (Homo sapiens), sequence (P05177 whole entry, looked up): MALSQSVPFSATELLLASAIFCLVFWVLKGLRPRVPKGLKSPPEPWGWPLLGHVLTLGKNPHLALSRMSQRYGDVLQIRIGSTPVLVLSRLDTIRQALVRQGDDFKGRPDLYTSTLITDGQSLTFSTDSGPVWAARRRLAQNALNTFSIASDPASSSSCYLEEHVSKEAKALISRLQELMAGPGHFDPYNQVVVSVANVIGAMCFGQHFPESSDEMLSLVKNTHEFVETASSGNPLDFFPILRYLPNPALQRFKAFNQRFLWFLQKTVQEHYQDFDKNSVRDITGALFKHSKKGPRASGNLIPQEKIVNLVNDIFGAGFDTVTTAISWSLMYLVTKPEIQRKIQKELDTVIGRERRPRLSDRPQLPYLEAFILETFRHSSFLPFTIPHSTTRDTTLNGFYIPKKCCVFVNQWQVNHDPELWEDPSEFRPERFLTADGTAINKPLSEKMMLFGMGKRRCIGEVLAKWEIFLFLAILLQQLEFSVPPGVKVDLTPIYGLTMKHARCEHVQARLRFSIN
Cytochrome P450 3A4 (Homo sapiens), sequence (P08684 whole entry, looked up): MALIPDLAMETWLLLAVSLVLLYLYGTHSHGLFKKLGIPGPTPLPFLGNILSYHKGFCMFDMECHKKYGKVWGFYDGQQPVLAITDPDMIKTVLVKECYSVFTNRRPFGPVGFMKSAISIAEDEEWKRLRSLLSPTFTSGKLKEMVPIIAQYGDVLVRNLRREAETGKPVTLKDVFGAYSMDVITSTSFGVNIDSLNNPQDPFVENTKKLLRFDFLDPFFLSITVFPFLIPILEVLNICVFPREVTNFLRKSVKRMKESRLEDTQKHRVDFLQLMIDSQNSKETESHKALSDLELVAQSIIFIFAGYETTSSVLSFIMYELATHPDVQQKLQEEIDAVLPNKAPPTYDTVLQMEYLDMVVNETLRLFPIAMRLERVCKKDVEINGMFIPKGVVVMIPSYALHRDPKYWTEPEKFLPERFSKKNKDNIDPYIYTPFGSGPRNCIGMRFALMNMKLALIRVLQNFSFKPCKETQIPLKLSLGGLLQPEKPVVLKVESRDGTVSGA
Thyrotropin-releasing hormone receptor (Homo sapiens), sequence (P34981 whole entry, looked up): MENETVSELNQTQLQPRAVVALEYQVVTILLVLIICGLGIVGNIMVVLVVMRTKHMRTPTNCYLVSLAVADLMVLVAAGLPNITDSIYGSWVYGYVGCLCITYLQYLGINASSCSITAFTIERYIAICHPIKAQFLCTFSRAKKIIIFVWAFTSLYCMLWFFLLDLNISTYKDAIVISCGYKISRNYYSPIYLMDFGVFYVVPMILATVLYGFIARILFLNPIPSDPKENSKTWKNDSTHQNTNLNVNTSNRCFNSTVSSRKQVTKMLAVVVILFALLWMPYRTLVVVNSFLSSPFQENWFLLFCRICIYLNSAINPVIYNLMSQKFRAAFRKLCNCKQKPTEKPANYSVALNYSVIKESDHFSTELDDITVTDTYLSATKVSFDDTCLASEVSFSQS

In the case of `CCCCCCCCOCCC#N`, the outcome in [1], in assay [2], in [4], in assay [5], in assay [7] and in assay [8] was inactive. Besides, the Potency result in assay [3], in assay [6], in assay [9], in [10], in assay [11] and in assay [12] was “inactive” each time. Moreover, the Potency entry in assay [13], in assay [14] and in assay [15] was “inactive” in each case.

Take `CCCC(=O)OC`: the molecule was classed as inactive in assay [1], in [2], in [4], in assay [5], in [7] and in [8]. Further, the Potency entry in assay [3], in assay [6], in assay [9], in assay [10], in [11] and in [12] was “inactive” throughout. Also, the Potency entry in [13], in assay [14] and in assay [15] was “inactive” throughout.

As for `O=C(CCBr)N1CCN(C(=O)CCBr)CC1`, the call in assay [1], in assay [2], in assay [4], in [5], in assay [7] and in [8] was inactive. For the same molecule, the molecule was classed as inactive in assay [17] and in [18]. For the same molecule, the Potency result in assay [3], in assay [6], in [9], in assay [11], in assay [12] and in [14] was “inactive” throughout. Further, the Potency entry in assay [15] is “inactive”. Also, in [16], the max activation was -2.92%.

In the case of `COc1cnc(NS(=O)(=O)c2ccc(N)cc2)nc1`, the call in assay [1], in [2], in [4], in assay [5], in assay [7] and in assay [8] was inactive. For the same molecule, the outcome in [17] and in assay [18] was inactive. The Potency result in [3], in [6], in assay [9], in assay [10], in assay [12] and in [13] was “inactive” each time. Besides, the Potency entry in assay [14] is “inactive”. Moreover, the max activation in assay [16] is -1.37%.

With `CN(C)CCc1c[nH]c2ccc(C[C@H]3COC(=O)N3)cc12`, the outcome in assay [1], in [2], in [4], in assay [5], in [7] and in assay [8] was inactive. Also, the molecule was called inactive in assay [17] and in assay [18]. Moreover, the Potency entry in [3], in assay [6], in [9], in [12], in assay [13] and in assay [14] was “inactive” throughout. Further, the max activation in assay [16] is -1.7%.

With `N=C(N)N1CCc2ccccc2C1`, the values for the activation in assay [1], in [3] and in assay [9] were -1.64% [at 6.97 µM], 0.0364% [at 5.23 µM] and -6.7% [at 8.39 µM], respectively. The activity, negative = inhibition in assay [2] is 4% [at 4.65 µM]. Further, the activity change, negative = cytotoxicity in assay [4] was 4.15% [at 8.39 µM]; in [6], 6.67% [at 8.39 µM]; in assay [8], 3.77% [at 8.39 µM]. The caspase activation in assay [5] is -1.31% [at 8.39 µM]. In addition, the caspase-3/7 activation in assay [7] was -0.384% [at 8.39 µM]. For the same molecule, the max activation in assay [16] is -0.056%. The outcome in assay [17] and in [18] was inactive. Besides, the activity change, negative = inhibition is -15.2% [at 10.5 µM] in assay [10], 6.48% [at 10.5 µM] in assay [12], 0.421% [at 10.5 µM] in assay [13] and -6.17% [at 6.97 µM] in assay [14].

For the molecule `CN(C)CCCN(C)C`, the activation is -1.23% [at 6.97 µM] in [1], -0.372% [at 5.23 µM] in assay [3] and 5.88% [at 8.39 µM] in assay [9]. Besides, in assay [2], the activity, negative = inhibition was -3.47% [at 4.65 µM]. The activity change, negative = cytotoxicity was 11.9% [at 8.39 µM] in assay [4], 2.18% [at 8.39 µM] in assay [6] and 6.58% [at 8.39 µM] in assay [8]. The caspase activation in [5] was 0.348% [at 8.39 µM]. For the same molecule, the caspase-3/7 activation in assay [7] is 1.46% [at 8.39 µM]. Further, the activity change, negative = inhibition in [10] was -7.64% [at 10.5 µM]; in assay [11] it was -19.3% [at 10.5 µM]; in assay [12], -13.3% [at 10.5 µM]; in assay [14], 0.578% [at 6.97 µM]; in assay [15], 12.7% [at 10.5 µM]. Also, in assay [13], the Potency is 1.95 µM (active).

These data come from PubChem BioAssay (Tox21).
